Most compounds without a hit are left out; they make up all but 2.9% or so of the library.
ADAM10 inh: ADAM10 inhibition, QFRET primary screen | recombinant ADAM10, EDANS/DABCYL FRET peptide cleavage, 3 h | inhibition, % at 7 µM | 370,000 tested, 0.62% active | AID 720582;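 active = inhibition above a per-campaign cutoff equal to the mean of compounds falling between control-based bounds plus 3 SD, cut at about 20% in these data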;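 note: 0% = DMSO wells while the 100% control is not disclosed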
Target sequence (O14672 214-748 limits assumed): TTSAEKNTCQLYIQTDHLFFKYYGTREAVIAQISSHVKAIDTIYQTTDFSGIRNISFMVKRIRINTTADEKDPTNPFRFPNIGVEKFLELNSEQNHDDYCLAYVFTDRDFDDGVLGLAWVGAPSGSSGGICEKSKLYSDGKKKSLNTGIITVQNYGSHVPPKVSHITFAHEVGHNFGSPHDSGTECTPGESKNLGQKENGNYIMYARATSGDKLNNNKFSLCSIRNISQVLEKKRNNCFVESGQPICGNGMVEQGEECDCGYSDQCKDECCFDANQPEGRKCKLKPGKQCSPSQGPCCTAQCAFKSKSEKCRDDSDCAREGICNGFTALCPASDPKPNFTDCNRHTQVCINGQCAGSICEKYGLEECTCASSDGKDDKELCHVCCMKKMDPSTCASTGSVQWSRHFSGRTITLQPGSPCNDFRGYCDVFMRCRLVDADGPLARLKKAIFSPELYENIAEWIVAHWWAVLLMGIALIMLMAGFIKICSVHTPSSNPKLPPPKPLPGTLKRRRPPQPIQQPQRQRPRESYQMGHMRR
KLK7 zymogen act: proKLK7 (human) activation, primary screen; activation, % at 7 µM; P49862; purified proKLK7, EDANS-DABCYL substrate fluorescence; 100% is mature enzyme control, 0% vehicle; 370,000 tested, 0.9% active;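 active = activation above the mean of all tested compounds plus 3 SD, computed per campaign excluding outliers beyond control limits, cut at about 13% in these data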
PLC-gamma1 inh: inhibitors of human phospholipase C gamma1 | P19174 | purified PLC-gamma1, fluorogenic substrate, fluorescence | inhibition, % at 12.2 µM | 370,000 tested, 0.84% active | AID 720700; in the data active = inhibition above about 9.5%
ADAM17 inh: ADAM17 inhibition, QFRET primary screen | P78536 | recombinant ADAM17, EDANS/DABCYL FRET peptide cleavage | inhibition, % at 6.95 µM | 370,000 tested, 0.83% active | AID 720648;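 active = inhibition above the mean of compounds lying between control limits plus 3 SD, set per campaign, cut at about 8.5% in these data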;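 note: 0% = DMSO-only wells as the low control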
PLC-beta3 inh: PLC-beta3 (human) inhibition, primary screen; Purified PLC-beta3, fluorogenic substrate, fluorescence; inhibition, % at 12.2 µM; AID 720704; 370,000 tested, 0.18% active; Q01970; in the data active = inhibition above about 11%;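 note: 0% = median of compound wells on plate and 100% = full blocker control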
ADAM10 ctr: counter-screen for ADAM17 exosite inhibitors: inhibitors of human ADAM10. 2,900 tested, 47% active. recombinant ADAM10, EDANS/DABCYL FRET peptide cleavage, 3 h. shares compounds with ADAM17 inh. AID 743256. inhibition, % at 6.95 µM;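 active = mean inhibition over the triplicate runs exceeds the activity threshold set in the earlier primary screen, cut at about 20% in these data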;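 note: 0% = DMSO wells and 100% = marimastat wells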
ADAM17 confirm: confirmation of inhibitors of human ADAM17; 2,900 tested, 65% active; shares compounds with ADAM17 inh; inhibition, % at 6.95 µM; recombinant ADAM17, EDANS/DABCYL QFRET peptide cleavage;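 active = mean inhibition across replicates above the hit cutoff set in the primary screen, cut at about 8.5% in these data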;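 note: 0% = DMSO wells and 100% = marimastat wells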
Active calls of the source: *; i = inactive; nt = no result given.

SMILES	ADAM10 inh	KLK7 zymogen act	PLC-gamma1 inh	ADAM17 inh	PLC-beta3 inh	ADAM10 ctr	ADAM17 confirm
Cc1ccc(C2=NN(S(=O)(=O)c3ccccc3)C(c3ccccc3O)C2)cc1 (stereo not drawn)	19	0	2	8.9*	2	42*	23*
CCN(CC)S(=O)(=O)c1cccc(-c2nnc(SC(C)C(N)=O)n2CCc2ccccc2)c1 (stereo not drawn)	10	0	7	1	2	nt	nt
O=S(=O)(c1ccccc1)N1CCN=C1SCc1cccc(Cl)c1	15	0	6	9.3*	3	7	9.7*
O=c1c2ccccc2c(C=NCc2ccccn2)c(O)n1-c1ccccc1	-9	0	-10	-4	-13	nt	nt
COc1cccc(C(=O)N[C@@H](Cc2cccnc2)C(=O)N2CCC[C@H]2C(=O)NC2CCCC2)c1	-6	0	1	-3	0	nt	nt
COc1cccc(C(=O)c2ccccc2NC(C)=O)c1	-16	0	-2	-1	-3	nt	nt
Cc1nnc(N/N=C/c2ccccc2C(F)(F)F)n1N	1	0	5	-2	0	nt	nt
CC(Oc1cccc(Br)c1)C(=O)NNC(=O)CCS(=O)(=O)c1ccccc1 (stereo not drawn)	0	0	0	-4	-10	nt	nt
O=C(CNC(=O)C1CCCCC1)Nc1ccccc1Cl	4	0	1	-3	-2	nt	nt
C[C@@H](NC(=O)c1nc[nH]c1C(=O)N[C@@H](Cc1ccccc1)C(=O)OCc1ccccc1)c1ccccc1	15	-1	5	12*	2	30*	17*
CC(C)(C)OC(=O)NCCOC(=O)c1[nH]cnc1C(=O)NCc1ccccc1	11	0	5	11*	10	6	2
c1ccc(OCc2nnc(SCc3nc4ccccc4[nH]3)n2-c2ccccc2)cc1	-12	1	-4	-3	-4	nt	nt
O=[N+]([O-])c1ccc(Nc2ccccc2)c2nonc12	9	0	-1	0	-8	nt	nt
NS(=O)(=O)c1ccc(N/N=C2/CCCCC2C2CCCCC2)c([N+](=O)[O-])c1 (stereo not drawn)	18	1	4	12*	4	17	8.7*
O=C(CSCc1ccccc1Cl)N1CCN(c2ccccn2)CC1	-14	0	-3	-8	1	nt	nt
CCCN1C(=O)c2ccc(C(=O)Nc3cc(C)on3)cc2C1=O	0	1	3	9.7*	9	-3	-4
COc1cc(OC)cc(C(=O)N2CCN(S(=O)(=O)c3ccc4c(c3)OCCO4)CC2)c1	-5	1	3	-3	1	nt	nt
COc1ccc(CNC2CCC23CCC(C)CC3)cc1OC (stereo not drawn)	-1	nt	-1	0	1	nt	nt
COC(=O)c1cc(-c2cc(Cl)ccc2OC)c(=O)n2c1CCC2	-14	1	-1	-3	-4	nt	nt
COc1ccc(C2/C=C\CN(C(=O)c3ccccc3)[C@H](Cc3ccccc3)C(=O)N2Cc2ccc(F)cc2)cc1 (stereo partly drawn)	13	0	5	11*	4	21*	11*
O=C(O)c1ccccc1C(=O)Nc1cc(C(F)(F)F)ccc1N1CCCC1	2	1	10*	10*	3	8	4
O=C1[C@H]2[C@@H](c3ccc(C(F)(F)F)cc3)N[C@]3(CCCN(Cc4ccc(F)cc4)C3=O)[C@H]2C(=O)N1Cc1ccccc1	20	0	2	8.9*	7	24*	13*
O/N=C(\c1ccc(Cl)cc1Cl)c1ncc(C(F)(F)F)cc1Cl	9	0	-2	12*	-3	29*	13*
O=C(c1ccccc1)N1N=C(c2ccccc2)CC1c1ccccc1O (stereo not drawn)	15	0	2	11*	0	15	10*
CCn1ccnc1CN(C)Cc1cn(-c2cccc(C)c2)nc1-c1cccc(F)c1	19	0	8	5	4	nt	nt
SMILES	ADAM10 inh	KLK7 zymogen act	PLC-gamma1 inh	ADAM17 inh	PLC-beta3 inh	ADAM10 ctr	ADAM17 confirm
COc1cc(-c2coc3c(C(=O)NCc4cccc(Cl)c4)cccc23)ccc1O	15	0	-1	8.6*	3	27*	13*
CC(Oc1ccc2oc(-c3ccccc3)c(C(=O)O)c2c1)C(=O)O (stereo not drawn)	i	5	-273	-226	-348	nt	nt
O=C1CC(Nc2ccc3ccccc3c2)C(=O)N1Cc1ccccc1 (stereo not drawn)	9	2	4	10.0*	0	12	11*
CC(C)OC(=O)/C=C1\C[C@@H](c2ccccc2C(F)(F)F)O[C@@H](c2ccccc2C(F)(F)F)O1	0	0	3	3	1	nt	nt
Cc1ccc(SCCC(=O)Nc2ccc(Br)c(C)c2)cc1	19	0	-1	12*	-4	31*	17*
Cc1cnc(C(=O)N2CCc3c([nH]c4ccccc34)C2c2ccc(F)cc2)cn1 (stereo not drawn)	6	1	0	2	0	nt	nt
CC1C(=O)N(Cc2cn(CCC3OCCO3)nn2)CCS(=O)(=O)N1Cc1ccc(-c2ccc(F)cc2)cc1 (stereo not drawn)	-8	1	1	10*	-6	4	2
COc1ccc(C2OC(CCc3ccccc3)CC3=C2C(=O)OC(C)(C)O3)cc1 (stereo not drawn)	6	1	2	8.7*	4	8	6
COc1ccc(-c2ccc(CN3C(C(C)C)C(=O)N(Cc4cn(Cc5ccco5)nn4)CCS3(=O)=O)cc2)cc1OC (stereo not drawn)	11	0	-5	10*	-8	16	14*
C=C(C)COc1ccc(-c2n[nH]c(C)c2-c2ccc(Br)cc2)c(O)c1	18	-1	1	11*	2	22*	12*
CC(C)(C)OC(=O)NCc1ccc(NC(=O)c2nc[nH]c2C(=O)N[C@@H](Cc2ccccc2)C(=O)OC(C)(C)C)cc1	17	-5	-2	8.9*	3	46*	23*
CC(C)CNc1cccc2c1S(=O)(=O)N[C@@H](CC(C)C)CO2	-28	0	-5	-6	-3	nt	nt
COc1cccc(/C=C2\CC3(OC(=O)C(C)(C)C)CCCN2C3)c1 (stereo not drawn)	0	0	0	1	-1	nt	nt

Bioassay records deposited in PubChem BioAssay by The Scripps Research Institute Molecular Screening Center.
